Assay outcomes as filed in PubChem.
A selection: hits, their analogues and other compounds. The true share with any hit is near 11%.
L3MBTL1 inh = qHTS Assay for the Inhibitors of L3MBTL1 | hit rate 0.66% among 230,000 | Lethal(3)malignant brain tumor-like protein 1 (Homo sapiens), Q9Y468 | AlphaScreen L3MBTL1–H3K9me1 peptide binding | Potency, µM (highest dose often 57.1 µM), usual class: inhibitors; also: nearly all actives have a fitted effect of over 60% in size
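Displacement of a biotinylated histone H3(1-15) peptide monomethylated at Lys9 (75 nM) from L3MBTL1 (50 nM) was measured by AlphaScreen after a 30 min room-temperature compound incubation; cefsulodin titration served as intraplate control.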
BAZ2B inh = qHTS Assay for Inhibitors of BAZ2B | Bromodomain adjacent to zinc finger domain protein 2B (Homo sapiens), Q9UIF8 | AlphaScreen BAZ2B-H3K14Ac peptide displacement | Potency, µM (highest dose often 114 µM), hits mostly inhibitors | hit rate 4.4% among 360,000; also: nearly all actives have a fitted effect of over 60% in size
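Protein-peptide AlphaScreen: BAZ2B 50 nM, b-H3K14Ac 50 nM, 1x PBS pH 7.4 + 0.01% Tween-20. Preincubation 30 min RT; cpd 30 min RT (top 110 uM); beads 20 min RT, light-protected.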
G9a block = qHTS Assay for Inhibitors of Histone Lysine Methyltransferase G9a | Potency, µM (highest dose often 102 µM), usual class: inhibitors | G9a H3K9 monomethylation, AlphaScreen, 2 h | Histone-lysine N-methyltransferase EHMT2 (Homo sapiens), Q96KQ7 | hit rate 8.8% among 350,000 | AID 504332, 2011; also: nearly all actives have a fitted effect of over 75% in size
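Compounds were preincubated with 20 nM G9a for 15 min, after which biotinylated H3K9 peptide (500 nM) and SAM (20 uM) started a 2 h room-temperature reaction. Monomethylated product was quantified by antibody-based AlphaScreen chemiluminescence.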
HP1b chromo inh = HTS for Inhibitors of HP1-beta Chromodomain Interactions with Methylated Histone Tails; Chromobox protein homolog 1 (Homo sapiens), P83916; AlphaScreen HP1-beta / biotin-H3K9me3 peptide binding; Potency, µM (highest dose often 114 µM), actives largely listed as inhibitors; hit rate 0.56% among 390,000; also: nearly all actives have a fitted effect of over 70% in size
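HP1-beta protein (50 nM final) preincubated 30 min at room temperature with biotinylated H3(1-18)K9me3 peptide (50 nM) in PBS pH 7.4, 0.01% Tween-20, then compound added for 30 min. AlphaScreen streptavidin donor/nickel chelate acceptor beads (10 ug/mL final), 30 min dark, luminescence read.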
JMJD2A Tudor = qHTS Assay for Inhibitors of JMJD2A-Tudor Domain. Lysine-specific demethylase 4A (Homo sapiens), O75164. AlphaScreen JMJD2A-Tudor / H3K4me3 peptide binding. Potency, µM (titrated, usually from 114 µM), most hits filed as inhibitors. hit rate 4.4% among 390,000. AID 504339, 2011; also: nearly all actives have a fitted effect of over 50% in size
Target sequence (O75164 whole entry, looked up, the tested form may be a part): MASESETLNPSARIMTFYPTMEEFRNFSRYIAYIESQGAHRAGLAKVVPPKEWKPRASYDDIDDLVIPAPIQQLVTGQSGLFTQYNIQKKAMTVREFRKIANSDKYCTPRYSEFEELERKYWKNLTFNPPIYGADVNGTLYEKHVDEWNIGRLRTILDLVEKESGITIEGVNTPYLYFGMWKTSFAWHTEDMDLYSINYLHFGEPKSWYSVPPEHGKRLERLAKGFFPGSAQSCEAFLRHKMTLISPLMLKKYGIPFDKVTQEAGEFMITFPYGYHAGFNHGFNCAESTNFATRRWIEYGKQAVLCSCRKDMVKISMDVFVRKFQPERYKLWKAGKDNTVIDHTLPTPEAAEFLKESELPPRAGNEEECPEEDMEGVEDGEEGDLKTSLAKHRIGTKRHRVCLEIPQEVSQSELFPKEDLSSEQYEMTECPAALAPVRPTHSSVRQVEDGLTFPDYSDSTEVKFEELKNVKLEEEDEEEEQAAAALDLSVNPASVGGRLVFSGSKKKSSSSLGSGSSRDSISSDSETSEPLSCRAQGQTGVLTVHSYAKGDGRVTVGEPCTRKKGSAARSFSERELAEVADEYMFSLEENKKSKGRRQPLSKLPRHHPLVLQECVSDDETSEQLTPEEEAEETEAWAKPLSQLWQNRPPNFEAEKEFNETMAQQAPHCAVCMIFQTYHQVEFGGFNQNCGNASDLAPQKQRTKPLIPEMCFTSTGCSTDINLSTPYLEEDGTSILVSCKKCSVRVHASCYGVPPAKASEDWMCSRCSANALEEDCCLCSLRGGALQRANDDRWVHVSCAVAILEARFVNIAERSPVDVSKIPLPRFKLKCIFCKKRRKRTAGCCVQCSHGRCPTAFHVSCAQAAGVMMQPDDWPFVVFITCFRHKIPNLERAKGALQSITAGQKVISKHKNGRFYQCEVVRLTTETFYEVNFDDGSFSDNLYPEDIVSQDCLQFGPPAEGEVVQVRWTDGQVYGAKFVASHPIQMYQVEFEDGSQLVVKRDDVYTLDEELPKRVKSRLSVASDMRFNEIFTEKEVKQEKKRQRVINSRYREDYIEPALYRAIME
Hits are given with their value; [ ] = another dose, or the depositor's remark. Calls follow the shape of the dose curve; as a rule, active = well fitted inhibition curve with a large enough effect; inconclusive = small, poorly fitted or top-dose-only effect; inactive = no such curve, though single readings can be large or run the other way.

How did O=C(O)CSC1=NC(=Nc2cccc(Cl)c2)C2(CCCCC2)N1c1ccccc1 do in these assays?
L3MBTL1 inh: inactive; BAZ2B inh: inactive; G9a block: 3.5µM; HP1b chromo inh: inconclusive; JMJD2A Tudor: 45µM

How did CC1=NOC(=O)/C1=C/c1ccc(O)cc1 do in these assays?
L3MBTL1 inh: inactive; BAZ2B inh: 50µM; G9a block: 50µM; HP1b chromo inh: inactive; JMJD2A Tudor: 16µM

What do the screens show for `Cc1c([N+](=O)[O-])cnc(Sc2ccccc2)c1[N+](=O)[O-]`?
HP1b chromo inh: inconclusive; JMJD2A Tudor: 40µM

Results for COc1cccc(-c2ccnc3c(-c4ccccc4)c(C)nn23)c1 ?
BAZ2B inh: inactive; G9a block: inactive; HP1b chromo inh: inactive; JMJD2A Tudor: inactive

What do the screens show for `Cc1cccc(Nc2nnc(SCC(=O)NC3CCCc4ccccc43)s2)c1` (stereo unspecified)?
L3MBTL1 inh: inactive; BAZ2B inh: inactive; G9a block: inconclusive; HP1b chromo inh: inactive; JMJD2A Tudor: inactive

What do the screens show for `CCCCC(=O)Oc1ccc2oc(-c3ccc(OC)cc3)cc(=O)c2c1`?
BAZ2B inh: inactive; G9a block: inactive; HP1b chromo inh: inactive; JMJD2A Tudor: inactive

Results for COc1ccc(NC(=O)CN(C)C(=O)c2ccc(N3CCCCC3)c([N+](=O)[O-])c2)cc1 ?
L3MBTL1 inh: inactive; BAZ2B inh: inconclusive; G9a block: 50.1µM; HP1b chromo inh: inactive; JMJD2A Tudor: inactive

How did COc1cccc(C(=O)N2CCN(Cc3cc(Br)ccc3OC)CC2)c1 do in these assays?
L3MBTL1 inh: inactive; BAZ2B inh: 28.2µM; G9a block: 22.4µM; HP1b chromo inh: inconclusive; JMJD2A Tudor: 7.94µM

How did CN1CCN(C(c2cccnc2)c2ccc3cccnc3c2O)CC1 (stereo unspecified) do in these assays?
BAZ2B inh: 10µM; G9a block: inconclusive; HP1b chromo inh: inconclusive; JMJD2A Tudor: inconclusive

What do the screens show for `NC(=O)Cc1nc(-c2ccc(F)cc2)cs1`?
L3MBTL1 inh: inactive; BAZ2B inh: inactive; G9a block: 22µM; HP1b chromo inh: inactive; JMJD2A Tudor: inactive

What do the screens show for `O=C(c1ccc(F)cc1Cl)N1CCN(S(=O)(=O)c2cccs2)CC1`?
BAZ2B inh: inactive; G9a block: inactive; HP1b chromo inh: inactive; JMJD2A Tudor: inactive

What do the screens show for `COCCn1nnnc1C(c1cc2cc(OC)c(OC)cc2[nH]c1=O)N1CCN(c2ccc(O)cc2)CC1` (stereo unspecified)?
L3MBTL1 inh: inactive; BAZ2B inh: 28µM; HP1b chromo inh: inconclusive; JMJD2A Tudor: 56µM

How did C=CCc1ccccc1OCCCCN1CCCC1 do in these assays?
BAZ2B inh: 50µM; G9a block: inconclusive; HP1b chromo inh: inconclusive; JMJD2A Tudor: 10µM

What do the screens show for `CCCCCSc1nc2c(cnn2-c2ccc(F)cc2)c(=O)[nH]1`?
BAZ2B inh: inactive; G9a block: inactive; HP1b chromo inh: inactive; JMJD2A Tudor: 22.4µM

What do the screens show for `Nc1ccc(C(=O)Nc2ccc3c(O)cc(S(=O)(=O)O)cc3c2)cc1`?
HP1b chromo inh: inactive; JMJD2A Tudor: 56µM

What do the screens show for `Cc1cc(C)c2cc(CN(CCO)Cc3nnnn3Cc3ccccc3)c(=O)[nH]c2c1`?
L3MBTL1 inh: inactive; BAZ2B inh: inactive; G9a block: 40µM; HP1b chromo inh: inactive; JMJD2A Tudor: inactive

What do the screens show for `CCOC(=O)c1cc2c(=O)n3ccccc3nc2n(C(C)C)c1=NC(=O)c1c(-c2ccccc2Cl)noc1C`?
G9a block: inactive; HP1b chromo inh: inactive; JMJD2A Tudor: inactive

How did COC(=O)c1c(C)[nH]c(C)c1-c1cccc([N+](=O)[O-])c1 do in these assays?
BAZ2B inh: inconclusive; G9a block: 56µM; HP1b chromo inh: inactive; JMJD2A Tudor: inactive

How did CCOc1ccc(N2CC(NC(=O)C(=O)c3c[nH]c4ccccc34)CC2=O)cc1 (stereo unspecified) do in these assays?
BAZ2B inh: inactive; G9a block: inactive; HP1b chromo inh: inactive; JMJD2A Tudor: inactive

What do the screens show for `CCOc1ccc(-c2csc(NC(=O)c3cccc(N4C(=O)CCC4=O)c3)n2)cc1`?
BAZ2B inh: inactive; G9a block: inactive; HP1b chromo inh: inactive; JMJD2A Tudor: inactive

What do the screens show for `O=S(=O)(c1ccc2c(c1)CCN2)N1CCCCCC1`?
BAZ2B inh: inactive; G9a block: inactive; HP1b chromo inh: inactive; JMJD2A Tudor: inactive

How did Cc1cccc(OCC(=O)NNC(=O)CCCCC(=O)NNC(=O)COc2cccc(C)c2)c1 do in these assays?
BAZ2B inh: inactive; G9a block: inactive; HP1b chromo inh: inactive; JMJD2A Tudor: inactive

What do the screens show for `CCN(c1ccccc1)S(=O)(=O)c1ccc(Cl)c(NC(=O)CNCc2ccccc2OC)c1`?
L3MBTL1 inh: inactive; HP1b chromo inh: inconclusive; JMJD2A Tudor: 3.2µM

How did CC(C)(C)C(=O)Cn1c(=O)n(CCCCCC(=O)NCc2ccccc2Cl)c(=O)c2sccc21 do in these assays?
BAZ2B inh: inactive; G9a block: inactive; HP1b chromo inh: inactive; JMJD2A Tudor: inactive

What do the screens show for `O=C(Cc1ccccc1)Nc1c(C(=O)Nc2ccccc2F)oc2ccccc12`?
BAZ2B inh: inactive; G9a block: inactive; HP1b chromo inh: inactive; JMJD2A Tudor: inactive

How did Cc1ccc(S(=O)(=O)N2CCN(c3nc(-c4cccs4)nc4cccnc34)CC2)cc1 do in these assays?
HP1b chromo inh: inactive; JMJD2A Tudor: inactive

How did CCCN1CNc2c(c(=O)[nH]c(=S)n2CCc2ccc(C)c(C)c2)C1 do in these assays?
HP1b chromo inh: inactive; JMJD2A Tudor: inactive

What do the screens show for `CCOCCCn1c(=N)c(C(N)=S)cc2c(=O)n3cccc(C)c3nc21`?
L3MBTL1 inh: inactive; BAZ2B inh: inconclusive; G9a block: inconclusive; HP1b chromo inh: inactive; JMJD2A Tudor: 79µM

How did COc1ccc(C=CC(=O)c2c(OC)cc(OC)c(OC)c2O)cc1 do in these assays?
HP1b chromo inh: 40µM; JMJD2A Tudor: inconclusive

What do the screens show for `O=C(NC(=S)N1CCN(C(c2ccccc2)c2ccccc2)CC1)c1ccc(S(=O)(=O)N2CCOCC2)cc1`?
L3MBTL1 inh: inactive; BAZ2B inh: inactive; G9a block: inactive; HP1b chromo inh: inactive; JMJD2A Tudor: inactive

Results for O=C(CSc1nnc(-c2ccc(S(=O)(=O)N3CCCC3)cc2)n1CC1CCCO1)NC1CC1 (stereo unspecified) ?
L3MBTL1 inh: inactive; BAZ2B inh: inactive; G9a block: 50µM; HP1b chromo inh: inactive; JMJD2A Tudor: inactive

What do the screens show for `C/C(=N\NC(=O)c1cc(O)ccc1O)c1cccc(NC(=O)c2cccc(Cl)c2)c1`?
BAZ2B inh: inconclusive; G9a block: inconclusive; HP1b chromo inh: inactive; JMJD2A Tudor: inconclusive
